dFosB activator: enhances mouse delta FosB homodimer DNA binding. P13346. purified delta FosB, TAMRA-CDK5 oligo fluorescence polarization; percent of positive-control signal above neutral wells. activation, % at 25 µM. actives 0.99% (n = 340,000). AID 493131;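 active = mean activation above about 17%, with every replicate also reaching it, limit read from the data, passing the limit was not always enough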
NCF1 inh: blocks human p47phox regulatory protein of NADPH oxidases; P14598; p47phox/p22phox peptide binding, fluorescence polarization, 2 h; inhibition, % at 24.7 µM; actives 0.53% (n = 220,000);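 active = inhibition above about 30%, limit read from the data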;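 also: 0% = p47phox with labelled peptide and 100% = labelled peptide alone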
Target sequence (P14598 whole entry, looked up): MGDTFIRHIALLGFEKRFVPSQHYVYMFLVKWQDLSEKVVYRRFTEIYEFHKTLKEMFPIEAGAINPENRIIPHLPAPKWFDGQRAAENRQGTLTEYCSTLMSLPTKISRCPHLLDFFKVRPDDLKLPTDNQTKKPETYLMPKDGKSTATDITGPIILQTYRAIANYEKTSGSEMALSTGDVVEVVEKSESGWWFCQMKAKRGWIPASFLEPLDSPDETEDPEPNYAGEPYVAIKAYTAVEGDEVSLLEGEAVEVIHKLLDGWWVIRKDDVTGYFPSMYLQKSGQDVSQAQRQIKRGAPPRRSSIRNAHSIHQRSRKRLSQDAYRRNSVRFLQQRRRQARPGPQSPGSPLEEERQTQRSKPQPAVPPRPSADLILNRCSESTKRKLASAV
HMGR II inh: E. faecalis class II HMG-CoA reductase inhibition. purified E. faecalis HMGR, NADPH absorbance 340 nm kinetic. inhibition, % at 10 µM. actives 0.41% (n = 190,000). AID 1066;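 active = inhibition above a set limit, the median over all tested compounds plus 3 SD, cut at about 9.5% in these data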;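 also: enzyme runs in reverse so mevalonate oxidation gives rising NADPH absorbance; 0% = complete reaction with DMSO and 100% = background rate lacking mevalonate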
14-3-3 Bad inh: disrupts binding of bovine 14-3-3 zeta to phospho-Bad peptide; P63103; TR-FRET 14-3-3zeta/Dy647-pBad peptide displacement, 1 h; inhibition, % at 21.7 µM; actives 0.71% (n = 220,000);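 active = inhibition above about 70%, limit read from the data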;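 also: 0% = full 14-3-3 plus peptide FRET controls and 100% = background without 14-3-3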
Target sequence (P63103 whole entry, looked up): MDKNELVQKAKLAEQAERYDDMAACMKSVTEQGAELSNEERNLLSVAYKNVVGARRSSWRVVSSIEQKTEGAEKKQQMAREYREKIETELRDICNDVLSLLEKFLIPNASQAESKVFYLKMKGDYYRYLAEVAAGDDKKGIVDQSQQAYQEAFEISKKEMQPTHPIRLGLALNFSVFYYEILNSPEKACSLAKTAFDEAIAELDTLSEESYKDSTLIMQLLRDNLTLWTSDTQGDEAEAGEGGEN
The depositor's hits bear a star; / = no result shown; + = active, no number; [ ] = remark or other dose. A selection: hits, their analogues and other compounds. The true share with any hit is near 1.9%.

SMILES	dFosB activator	NCF1 inh	HMGR II inh	14-3-3 Bad inh
CC(=O)[C@@]1(O)CC[C@H]2[C@@H]3CCC4=CC(=O)CC[C@]4(C)[C@H]3CC[C@@]21C	-1	-7	12*	-3
COc1ccc(OC2C(=O)N(Cc3ccc(F)cc3)C2c2cc(OC)c(OC)c(OC)c2)cc1 (stereo not drawn)	-3	-5	-2	6
CCN(CC)c1cc(C)c2cc(NC(=O)c3ccccc3F)ccc2n1	-24	/	/	/
COc1ccc(S(=O)(=O)N2CCOC2CNC(=O)C(=O)NCCN(C)C)cc1 (stereo not drawn)	-2	/	/	/
C[C@@H]1C(=O)O[C@H](C)[C@H]1C[C@@H](O)[C@](C)(O)C1CC[C@@]2(O)C3=CC(=O)[C@@H]4C[C@@H](O)[C@@H](O)C[C@]4(C)C3CC[C@]12C (stereo partly drawn)	-10	/	/	/
COCCn1c(SCC(=O)N2CCCC2)nnc1C(C)C	-7	0	-3	2
Cc1cc2nc(C)c(Cl)c(=O)n2[nH]1	-3	-3	-8	-6
CCCCNC(=S)NNC(=O)C12CC3CC(CC(C3)C1)C2	2	-23	-2	0
Cc1cc(NC(=O)CCC(=O)N(CC(=O)NC2CCCC2)c2ccccc2)no1	4	-6	10*	-10
Cc1nc(COC(=O)c2cc(O)c3ccccc3c2O)cs1	-1	49*	-5	57
CCS(=O)(=O)N1CCC(C(=O)NCc2cccnc2)CC1	-3	-3	1	-4
Nc1ccccc1-c1nnc(-c2ccc(-c3ccccc3)cc2)o1	-4	58*	7	/
C=CCc1ccc(OCCCNCc2ccccc2)c(OC)c1	-6	/	/	/
O=C(NCCCO)c1ccc2nc(-c3ccco3)c(-c3ccco3)nc2c1	-12	-3	-6	10
CCOC(=O)/C(C#N)=C1/C(=O)N(Cc2ccccc2)c2ccccc21	-6	6	15*	-8
O=C(NCC1CCCO1)c1onc(CSc2ccccc2)c1C(=O)O (stereo not drawn)	1	-5	-2	72*
COCCn1c(SCC(=O)Nc2ccc(F)cc2)nc2c([nH]c3ccccc32)c1=O	11	/	/	/
O=C(O)c1ccc(-n2ncc3c2/C(=C/c2cccc([N+](=O)[O-])c2)CC3)cc1	-4	-18	/	-2
CC(=O)N1N=C(N)SC12CCCC2	0	-9	11*	-8
CCN(CC)c1cc2nonc2c2nonc12	-4	-5	-5	-9
Cc1cccc(Nc2ncnc3ccccc23)c1	-7	-7	-3	73*
CCN(CC)c1ccc(-c2sc(Nc3ccccc3)n[n+]2-c2ccc(F)cc2)cc1	28*	/	/	/
CCCOc1ccc(C(CC(=O)O)NC(=O)CC(c2ccccc2)c2ccccc2)cc1 (stereo not drawn)	-6	/	4	1
O=S(=O)(c1cccs1)N1CCN(CC(O)COC2CCCc3ccccc32)CC1 (stereo not drawn)	-4	-17	-2	79*
O=C(Nc1ccc(N2CCCC2)cc1)c1ccccc1[N+](=O)[O-]	25*	/	/	/
SMILES	dFosB activator	NCF1 inh	HMGR II inh	14-3-3 Bad inh
Cc1ccc2oc(Nc3nc(-c4ccccc4)cc(=O)[nH]3)nc2c1	/	45*	-7	88*
OC1CCN(c2cc(-c3ccccc3)nc3cc(-c4ccc(F)cc4)nn23)CC1	-4	-36	1	-16
Cc1ccc(/C=C2\SC(=S)N(CCCC(=O)NNC(=O)c3ccccc3O)C2=O)cc1	9	-58	/	2
Cc1nc(-c2cccnc2)sc1C(=O)N/N=C/c1ccccc1Cl	-10	-3	/	87*
O=C(NCC(=O)N(Cc1cccs1)C(C(=O)NC1CCCC1)c1cccnc1)c1ccco1 (stereo not drawn)	-10	-7	-2	-7
O=C(NCC(=O)N(Cc1cccs1)C(C(=O)NC1CCCCC1)c1ccncc1)c1ccco1 (stereo not drawn)	-5	5	11*	-14
ON/C=N/C(=S)Nc1ncc(C(F)(F)F)cc1Cl	-8	0	18*	-11
COc1n[nH]c(C(=O)NCc2ccccc2)c1[N+](=O)[O-]	2	-9	12*	-6
CC1(C)CC(NS(=O)(=O)c2ccccc2)CC(C)(C)N1	5	5	-5	-1
O=C(CCN1C(=O)/C(=C/c2ccccc2Cl)SC1=S)NNC(=O)c1ccccc1O	37*	/	/	/
COc1ccc(C(=O)COC(=O)CN2C(=O)c3ccccc3C2=O)c(OC)c1	19*	/	/	/
CC1CCN(S(=O)(=O)c2cn(CC(=O)Nc3cccc(C#N)c3)cn2)CC1	-1	/	/	/
O=C(OCc1cccc2ccccc12)c1ccc2c(=O)[nH]c(CN3CCOCC3)nc2c1	-2	-35	0	-6
CCC(C)C(=O)Nc1nnc(SCC(=O)Nc2ccc(F)cc2)s1 (stereo not drawn)	-3	-1	-2	34
Cc1ccc(NC(=O)CN2C(=O)S/C(=C/c3ccc(O)c([N+](=O)[O-])c3)C2=O)cc1C	4	16	-2	83*
Cc1ccc(C)c(S(=O)(=O)N2CCN(CC(=O)N3CCc4ccccc4C3)CC2)c1	-7	4	-4	86*[fluorescence artefact?]
Cc1ccc(/C=C2/Sc3ccc(C(=O)NCCN4CCOCC4)cc3NC2=O)cc1	8	/	/	/
CN(CC(=O)Nc1cccc(F)c1)C(=O)c1ccc2c(c1)NC(=O)CS2	-3	/	/	/
CCNC(=S)N1CCC(n2cnc3ccccc32)CC1	-2	-1	1	-13
COc1ccc(C=O)cc1Cn1c(=O)n(CCC(=O)NCc2ccco2)c(=O)c2sccc21	94*	-4	-7	-9
CCCSc1nc2c(c(=O)[nH]c(=O)n2C)n1Cc1ccc(C)cc1	-6	33*	0	11
CC(=O)Nc1nc(-c2ccc([N+](=O)[O-])cc2)cs1	2	-1	-4	-4
CC1Cc2ccccc2N1C(=O)CN(C)S(=O)(=O)c1cccc2cccnc12 (stereo not drawn)	-6	-12	0	-3
C[C@@]12C(=O)Nc3ccc(Cl)cc3C(=O)N1[C@H]1c3cc(Cl)ccc3OC[C@@H]1[C@@H]2c1ccccc1	3	/	/	/
CN1CCN(/C=C(\C#N)S(=O)(=O)c2ccc(Cl)cc2)CC1	-1	-19	/	52
SMILES	dFosB activator	NCF1 inh	HMGR II inh	14-3-3 Bad inh
O=C(/C=C/c1ccccc1Cl)NC1CCS(=O)(=O)C1 (stereo not drawn)	-3	-6	-4	-4
O=C(c1ccccc1)N1CCN(C2CCCCCC2)CC1	-1	-5	-5	72*
C/C(=N\OCC(=O)Nn1c(=O)[nH]c2ccccc2c1=O)c1cccs1	-5	174*	9	-6
Cc1nn(-c2ccccc2)c(Cl)c1/C=C1/C(=N)N2N=C(C(C)C)SC2=NC1=O	-1	-8	-3	53
C=CCn1c(C)cc(-c2csc(N)n2)c1C	-9	-7	-9	66
COc1cccc(-n2c(SCC(=O)O)nnc2-c2cccnc2)c1	-7	-4	-3	88*
CCCCc1ccc(/C=C2\C(=O)c3ccccc3C(O)=C2C(=O)OCC)cc1	/	58*	2	-15
CC1CCN(CCCNC(=O)c2cc3c(Cl)nc4ccccc4c3s2)CC1	-46	/	2	5

Compound activity (PubChem)
